Our source for the Potency and outcome values is PubChem BioAssay (NCATS).

Experiment [1] can be described thus: Quantitative high throughput screen for delayed death inhibitors of the malarial parasite plastid, 48 hour incubation (AID 488752). Also: nearly all actives have a fitted effect of over 65% in size. Also: potency is read from the fitted curve at half-maximal effect. A digest of the protocol:
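First, compound was pinned into RPMI 1640 medium containing 0.5% Albumax. Next, reporter-parasite-infected erythrocytes were added to 2% hematocrit and 0.1% parasitemia. After 48 h at 37 C under 5% CO2, luciferase detection reagent was added and luminescence read.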

Experiment [2] has as its target Thioredoxin reductase 1, cytoplasmic (Rattus norvegicus) (UniProt O89049). The experiment in a line: qHTS Assay for Substrates of Mammalian Selenoprotein Thioredoxin Reductase 1 (TrxR1) (AID 488772).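 Also: series mostly up to about 57 µM; a drop in NADPH fluorescence below the no-compound background marks a TrxR1 substrate.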 In outline:
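In this dual-purpose format, potential substrates are identified from the first fluorescence read after selenite addition, not from the 8-minute delta. Rat enzyme is preincubated with NADPH and then with compound at ~22 deg C.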
(In general: qHTS replaces the single test concentration by a dilution series.)

The target is the same in experiment [3]. The experiment in a line: qHTS Assay for Inhibitors of Mammalian Selenoprotein Thioredoxin Reductase 1 (TrxR1) (AID 488773). Also: nearly all actives have a fitted effect of over 40% in size. Also: potency is read from the fitted curve at half-maximal effect. Conditions: Potency: inhibition. A digest of the protocol:
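Inhibition is scored from the loss of NADPH fluorescence between first and last reads of an 8-min kinetic run. Selenite (400 uM) was the substrate, added after 15 min compound preincubation at room temperature.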

Experiment [4] concerns the target Flap endonuclease 1 (Homo sapiens) (UniProt P39748). The experiment in a line: qHTS Validation Assay for the Inhibitors of Human Flap endonuclease 1 (FEN1) (AID 488816). A digest of the protocol:
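qHTS format: compounds and 10 nM FEN1 incubated 15 min at room temperature before adding 50 nM substrate. Cleavage followed by reads at 0 and 15 min; normalized data fitted to a four-parameter Hill curve.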

Experiment [5] deals with M-phase phosphoprotein 8 (Homo sapiens) (UniProt Q99549). As to the kind of experiment: qHTS Validation Assay for Inhibitors for MPP8 Chromodomain Interactions with Methylated Histone Tails (AID 488949). Also: nearly all actives have a fitted effect of over 55% in size. Also: potency is read from the fitted curve at half-maximal effect. A digest of the protocol: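 Chemiluminescent proximity assay: histidine-tag capture via nickel acceptor beads, biotin peptide via streptavidin donor beads. Protein and peptide each at 50 nM, pH 7.4, with 30 min incubations at room temperature for complex formation, compound exposure and bead binding.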
Sequence of M-phase phosphoprotein 8 (Homo sapiens) (Q99549 whole entry, looked up): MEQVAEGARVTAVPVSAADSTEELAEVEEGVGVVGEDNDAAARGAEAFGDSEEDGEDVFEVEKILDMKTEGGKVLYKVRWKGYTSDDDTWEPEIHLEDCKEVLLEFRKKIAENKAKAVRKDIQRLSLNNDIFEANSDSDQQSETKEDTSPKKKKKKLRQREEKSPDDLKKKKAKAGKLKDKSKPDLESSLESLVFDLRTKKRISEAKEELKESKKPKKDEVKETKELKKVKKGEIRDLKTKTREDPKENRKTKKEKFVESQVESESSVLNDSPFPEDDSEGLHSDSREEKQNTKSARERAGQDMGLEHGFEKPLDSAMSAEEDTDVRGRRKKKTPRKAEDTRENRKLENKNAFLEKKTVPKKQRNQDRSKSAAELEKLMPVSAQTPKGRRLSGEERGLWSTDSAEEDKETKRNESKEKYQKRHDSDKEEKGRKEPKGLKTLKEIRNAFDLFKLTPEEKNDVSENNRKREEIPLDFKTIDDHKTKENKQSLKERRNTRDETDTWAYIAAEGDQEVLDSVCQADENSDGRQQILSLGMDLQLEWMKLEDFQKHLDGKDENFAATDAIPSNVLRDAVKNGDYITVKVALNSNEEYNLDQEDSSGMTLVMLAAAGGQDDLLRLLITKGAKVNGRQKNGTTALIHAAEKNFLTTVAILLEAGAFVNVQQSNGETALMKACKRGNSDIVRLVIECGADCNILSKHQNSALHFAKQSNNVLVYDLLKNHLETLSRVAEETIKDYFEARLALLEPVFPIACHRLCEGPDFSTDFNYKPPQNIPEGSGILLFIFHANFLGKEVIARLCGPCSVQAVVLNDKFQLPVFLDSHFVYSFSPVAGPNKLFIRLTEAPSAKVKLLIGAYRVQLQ

Experiment [6] deals with Methanococcus maripaludis chaperonin (MmCpn) (UniProt Q6LX38). The experiment in a line: High-Throughput Screening for Modulators of Cytosolic Chaperonin Activity: MmCpn Primary Screen (AID 488978). In outline:
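HTRF readout (320 nm excitation, 590/665 nm emission) of ADP generated by 50 nM MmCpn hydrolysing 30 uM ATP during 10 min at 37C; compound preincubated 5 min RT.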

Experiment [7] has as its target Transient receptor potential cation channel subfamily V member 1 (Homo sapiens) (UniProt Q8NER1). As to the kind of experiment: HTS Assay for Compounds that Act as Enhancers of the Vanilloid Receptor 1 (AID 488979). In outline:
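Calcium influx kinetics via Fluo-8 (480/520 nm) in TRPV1-expressing cells, 2000/well cultured overnight at 35.5C. Compound-alone read 3 min (agonist phase), followed by EC20 capsaicin challenge for 2 min (enhancer phase).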

The nature of experiment [8]: Quantitative high throughput screen for delayed death inhibitors of the malarial parasite plastid, 96 hour incubation (AID 488745). Also: nearly all actives have a fitted effect of over 70% in size. Also: potency is read from the fitted curve at half-maximal effect. A digest of the protocol:
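Readout is firefly luciferase luminescence from an integrated reporter in P. falciparum; lower signal marks inhibited growth. Cultures at 2% hematocrit and 0.1% parasitemia were treated with compound across two generations (96 h, 37 C, 5% CO2).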

The target in experiment [9] is Chromobox protein homolog 1 (Homo sapiens) (UniProt P83916). The experiment in a line: qHTS Validation Assay for Inhibitors of HP1-beta Chromodomain Interactions with Methylated Histone Tails (AID 488953). Also: nearly all actives have a fitted effect of over 50% in size. Also: potency is read from the fitted curve at half-maximal effect. In outline:
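Disruption of preformed HP1-beta:H3K9me3 peptide complexes (both 50 nM, PBS pH 7.4 with 0.01% Tween-20) is measured by AlphaScreen after 30 min compound exposure at room temperature, using streptavidin donor and nickel chelate acceptor beads at 10 ug/mL final.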

Records with an inconclusive call do not appear. Some structures have more than one record in an assay (separate samples or runs), and their calls can disagree. Active and inactive are the calls of the source. Calls follow the shape of the dose curve; as a rule, active = well fitted curve in the direction sought with a large enough effect; inconclusive = small, poorly fitted or top-dose-only effect, or another doubt; inactive = no such curve, though single readings can be large; an effect the other way counts as inactive or inconclusive.

Sequence of Methanococcus maripaludis chaperonin (MmCpn) (Q6LX38 1-543): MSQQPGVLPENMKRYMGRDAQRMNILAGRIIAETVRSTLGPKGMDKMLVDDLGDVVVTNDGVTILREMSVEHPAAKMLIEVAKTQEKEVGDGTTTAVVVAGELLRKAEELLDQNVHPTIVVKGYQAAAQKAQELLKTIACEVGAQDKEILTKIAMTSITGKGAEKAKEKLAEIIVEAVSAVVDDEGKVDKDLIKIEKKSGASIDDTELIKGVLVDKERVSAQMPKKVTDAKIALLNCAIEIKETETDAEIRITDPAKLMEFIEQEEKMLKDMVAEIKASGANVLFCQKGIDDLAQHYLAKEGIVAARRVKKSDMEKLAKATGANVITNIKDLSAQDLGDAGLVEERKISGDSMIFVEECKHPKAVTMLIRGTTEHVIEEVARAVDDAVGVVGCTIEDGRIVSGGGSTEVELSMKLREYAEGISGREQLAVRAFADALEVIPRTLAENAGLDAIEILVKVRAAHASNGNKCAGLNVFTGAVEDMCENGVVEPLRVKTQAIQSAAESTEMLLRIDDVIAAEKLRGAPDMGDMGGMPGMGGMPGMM
Sequence of Thioredoxin reductase 1, cytoplasmic (Rattus norvegicus) (O89049 whole entry, looked up): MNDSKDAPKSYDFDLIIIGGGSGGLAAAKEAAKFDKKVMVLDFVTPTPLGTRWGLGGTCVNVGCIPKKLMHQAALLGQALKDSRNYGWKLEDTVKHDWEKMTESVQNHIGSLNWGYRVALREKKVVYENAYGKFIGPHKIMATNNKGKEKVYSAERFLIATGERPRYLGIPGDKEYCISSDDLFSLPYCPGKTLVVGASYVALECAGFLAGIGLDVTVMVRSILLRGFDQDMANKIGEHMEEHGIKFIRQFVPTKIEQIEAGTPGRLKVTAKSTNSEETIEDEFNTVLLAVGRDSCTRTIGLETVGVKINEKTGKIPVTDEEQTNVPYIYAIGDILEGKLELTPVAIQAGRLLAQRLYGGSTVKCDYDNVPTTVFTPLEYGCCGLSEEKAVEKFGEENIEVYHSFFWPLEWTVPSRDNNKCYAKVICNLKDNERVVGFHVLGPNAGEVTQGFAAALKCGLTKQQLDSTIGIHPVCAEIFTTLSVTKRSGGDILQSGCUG
Sequence of Flap endonuclease 1 (Homo sapiens) (P39748 whole entry, looked up): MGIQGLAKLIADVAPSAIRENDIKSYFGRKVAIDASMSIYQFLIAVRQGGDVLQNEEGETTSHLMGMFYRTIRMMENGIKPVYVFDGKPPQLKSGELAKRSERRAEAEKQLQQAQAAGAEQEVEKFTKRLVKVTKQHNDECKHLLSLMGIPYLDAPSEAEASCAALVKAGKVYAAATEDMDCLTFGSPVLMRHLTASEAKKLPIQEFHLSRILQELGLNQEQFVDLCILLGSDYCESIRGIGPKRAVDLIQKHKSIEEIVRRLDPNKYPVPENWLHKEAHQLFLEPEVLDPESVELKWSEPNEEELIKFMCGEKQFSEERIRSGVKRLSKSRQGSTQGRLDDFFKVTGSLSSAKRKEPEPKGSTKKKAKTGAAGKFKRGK
Sequence of Transient receptor potential cation channel subfamily V member 1 (Homo sapiens) (Q8NER1 whole entry, looked up): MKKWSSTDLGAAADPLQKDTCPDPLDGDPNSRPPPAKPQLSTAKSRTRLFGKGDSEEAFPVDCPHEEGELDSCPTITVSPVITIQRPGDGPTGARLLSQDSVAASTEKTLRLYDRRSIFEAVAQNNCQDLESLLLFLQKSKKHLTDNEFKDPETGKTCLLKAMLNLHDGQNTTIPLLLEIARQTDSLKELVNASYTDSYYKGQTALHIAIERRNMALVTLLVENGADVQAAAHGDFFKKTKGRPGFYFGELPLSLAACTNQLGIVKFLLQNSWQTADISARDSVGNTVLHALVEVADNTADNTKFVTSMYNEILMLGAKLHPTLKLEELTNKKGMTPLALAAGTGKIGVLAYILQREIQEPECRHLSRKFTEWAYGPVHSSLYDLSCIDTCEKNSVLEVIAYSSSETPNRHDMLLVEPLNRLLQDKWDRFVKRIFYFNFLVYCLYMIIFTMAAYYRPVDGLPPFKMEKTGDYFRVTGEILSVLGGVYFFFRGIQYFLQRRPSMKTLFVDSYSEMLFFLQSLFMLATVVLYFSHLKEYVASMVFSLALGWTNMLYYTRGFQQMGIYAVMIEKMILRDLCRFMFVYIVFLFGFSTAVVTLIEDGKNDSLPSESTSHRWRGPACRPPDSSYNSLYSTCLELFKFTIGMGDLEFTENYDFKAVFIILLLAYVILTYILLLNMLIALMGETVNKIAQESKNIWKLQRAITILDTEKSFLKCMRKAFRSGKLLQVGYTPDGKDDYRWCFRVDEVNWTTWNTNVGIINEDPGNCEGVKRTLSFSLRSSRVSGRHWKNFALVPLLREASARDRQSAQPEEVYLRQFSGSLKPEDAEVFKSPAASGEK
Sequence of Chromobox protein homolog 1 (Homo sapiens) (P83916 whole entry, looked up): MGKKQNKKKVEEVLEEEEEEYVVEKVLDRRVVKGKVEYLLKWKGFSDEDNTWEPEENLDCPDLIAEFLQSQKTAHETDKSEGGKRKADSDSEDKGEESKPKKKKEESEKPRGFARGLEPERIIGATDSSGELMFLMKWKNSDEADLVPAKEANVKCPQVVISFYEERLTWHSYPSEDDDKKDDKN

As to `N[C@@H](CCC(=O)N[C@H](CSN=O)C(=O)NCC(=O)O)C(=O)O`, the Potency result in [1], in [3], in experiment [4] and in [5] was “inactive” each time. Further, the compound was classed as inactive in [2], in experiment [6] and in experiment [7].
Consider `O=c1cc(O)cc(/C=C/c2ccc(O)c(O)c2)o1`, for which the Potency result in experiment [1] and in [3] was “inactive” in each case. The compound was classed as inactive in experiment [2], in experiment [6] and in [7]. Moreover, the Potency in [5] was 5.32 µM (active).
For `CCCOC(=O)c1c(-c2ccccc2)nc(CC)c(C(=O)SCC)c1CCC`, the Potency in experiment [8] was 14.7 µM (active). For the same compound, the compound was called inactive in [2], in experiment [6] and in experiment [7]. Besides, the Potency entry in [3], in experiment [4] and in [9] was “inactive” each time.
Consider `NC(=O)c1cc[n+](CC2=C(C(=O)O)N3C(=O)[C@@H](NC(=O)[C@@H](c4ccccc4)S(=O)(=O)[O-])[C@H]3SC2)cc1`, for which the Potency result in [1], in [4] and in experiment [5] was “inactive” throughout. Further, the compound was classed as inactive in experiment [2], in [6] and in experiment [7].
Regarding `COc1ccccc1N1CCN(CCCNc2c(C)c(=O)n(C)c(=O)n2C)CC1`, the Potency in experiment [8] is 14.7 µM (active). In addition, the outcome in experiment [2], in experiment [6] and in experiment [7] was inactive. Moreover, the Potency entry in experiment [3], in experiment [4] and in experiment [5] was “inactive” throughout.
Consider `Cc1ccccc1/C=C/C1=NCCN1`, for which the Potency result in experiment [1], in [3], in experiment [4], in [5] and in [9] was “inactive” in each case. The call in experiment [2], in experiment [6] and in experiment [7] was inactive.
Regarding `Nc1ccc2c3c(cccc13)C(=O)NC2=O`, the Potency result in [1], in experiment [3], in experiment [5] and in experiment [9] was “inactive” in each case. Further, the compound was called inactive in [2] and in experiment [6].
As to `O=C(N[C@@H](Cc1ccccc1)C(=O)CCl)OCc1ccccc1`, the Potency entry in [1], in [4], in [5] and in experiment [9] was “inactive” in each case. Also, the compound was classed as inactive in [2], in experiment [6] and in experiment [7]. Moreover, in [3], the Potency is 21.2 µM (active).
On to `CC(C)(CO)Cc1cc(C(C)(C)C)c(O)c(C(C)(C)C)c1`, for which the Potency result in [8], in experiment [3] and in experiment [4] was “inactive” each time. The result in experiment [2], in experiment [6] and in experiment [7] was inactive.
As to `O=C(O)c1ccccc1Nc1ccccc1`, the Potency result in experiment [1], in [3], in [4] and in [5] was “inactive” in each case. The result in experiment [2], in experiment [6] and in [7] was inactive.
With `Nc1nc2[nH]c(=O)cnc2c(=O)[nH]1`, the Potency entry in [8], in [1], in experiment [4] and in experiment [5] was “inactive” throughout. Besides, the call in experiment [6] and in experiment [7] was inactive.
With `O=c1onc2cnc3ccccc3n12`, the Potency result in experiment [1], in experiment [3], in [4] and in experiment [5] was “inactive” in each case. Also, the call in [2], in experiment [6] and in experiment [7] was inactive.
As to `CCN1C(=O)C=CC1=O`, the Potency result in experiment [1], in experiment [3] and in experiment [4] was “inactive” each time. Further, the outcome in experiment [2], in experiment [6] and in experiment [7] was inactive.
`CN1CCN(c2nc3cc(C(F)(F)F)ccc3n3cccc23)CC1`: the Potency in [1] was 8.28 µM (active). In addition, the compound was classed as inactive in experiment [2], in experiment [6] and in experiment [7]. Besides, the Potency result in [3], in [4] and in experiment [5] was “inactive” throughout.
For the compound `NC(Cc1cccc(-c2ccccc2CP(=O)(O)O)c1)C(=O)O` (stereo not drawn), the Potency entry in experiment [1], in [3], in experiment [4] and in [9] was “inactive” each time. The outcome in experiment [2], in [6] and in experiment [7] was inactive.
Turning to `C=CCN1CCc2c(cc(O)c(O)c2Cl)C(c2ccccc2)C1` (stereo not drawn), the Potency in experiment [8] is 3.7 µM (active); in experiment [5], 39.8 µM (active) and inactive. Besides, the compound was classed as inactive in experiment [2], in experiment [6] and in [7]. The Potency result in experiment [4] was “inactive”.
For `O=C(c1ccc2c(c1)OCCO2)N1CCCCC1`, the Potency result in [1], in experiment [3], in experiment [4], in experiment [5] and in [9] was “inactive” each time. Moreover, the result in experiment [2] and in [6] was inactive.
With `O=c1[nH]c2cc(Cl)ccc2c(O)c1-c1ccc(Oc2ccccc2)cc1`, the Potency result in experiment [1], in experiment [3], in experiment [4] and in [9] was “inactive” in each case. Moreover, the outcome in experiment [2], in [6] and in experiment [7] was inactive.
For the compound `CCOC(=O)C12CC1/C(=N/O)c1ccccc1O2` (stereo not drawn), the Potency result in [1], in experiment [3], in experiment [4], in [5] and in [9] was “inactive” throughout. The call in experiment [2], in experiment [6] and in experiment [7] was inactive.
Turning to `CCn1c(=O)[nH]c2cc(Cl)c(Cl)cc21`, the Potency result in [8], in experiment [1], in [5] and in [9] was “inactive” throughout. Besides, the compound was classed as inactive in experiment [6] and in experiment [7].
In the case of `CCCCCCC/C=C\CCCCCCCCC(=O)O`, the Potency result in experiment [1], in experiment [3], in experiment [4], in [5] and in experiment [9] was “inactive” each time. The outcome in experiment [2], in [6] and in experiment [7] was inactive.
Consider `NC(=O)CC[C@H](N)C(=O)O`, for which the Potency result in experiment [1], in experiment [3], in experiment [4] and in experiment [9] was “inactive” in each case. Also, the call in experiment [2], in experiment [6] and in experiment [7] was inactive.
Consider `N=C(N)c1ccc(OCCCCCOc2ccc(C(=N)N)cc2)cc1` (tested in a mixture with another compound), for which the Potency in [1] is 0.185 µM (active). For the same compound, the result in [2], in [6] and in [7] was inactive. Also, the Potency result in experiment [3], in [4], in experiment [5] and in [9] was “inactive” in each case.
Turning to `COC(=O)C(N)Cc1ccc(Cl)cc1` (stereo not drawn), the Potency entry in experiment [1], in experiment [3], in [4] and in experiment [5] was “inactive” in each case. Moreover, the result in [2], in experiment [6] and in experiment [7] was inactive. Moreover, in experiment [9], the Potency is 0.0067 µM (active).
Take `CCCCCCCC/C=C\CCCCCCCC(=O)NCCc1ccc(O)c(O)c1`: the Potency in [8] is 14.7 µM (active); in experiment [1] it was 13.1 µM (active). The Potency result in experiment [4] is “inactive”. Moreover, the compound was called inactive in experiment [6].
As to `CCCCCCCCCCCCCCC[C@H](O)[C@H](N)CO`, the Potency entry in [1], in experiment [3], in [4] and in experiment [5] was “inactive” each time. Further, the compound was classed as inactive in experiment [2], in experiment [6] and in [7]. Besides, the Potency in experiment [9] was 89.1 µM (active).
